Shown is part of a subset that was picked to be rich in hits.
TbPYK inhibitor – qHTS of Trypanosoma Brucei Inhibitors. TbPYK enzyme, Kinase-Glo Plus ATP luminescence, 45 min. AID 624173, 2012. Potency, µM (top dose mostly 76.8 µM), actives largely listed as inhibitors. 0.12% of 410,000 active. pyruvate kinase (Trypanosoma brucei), Q57TT1; also: nearly all actives have a fitted effect of over 50% in size
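Glycolytic pyruvate kinase of T. brucei was incubated with substrate, test compound and 130 uM ADP for 45 minutes at room temperature. Luminescent Kinase-Glo Plus signal was measured after 10 minutes.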
Shiga inhibitor – A qHTS for Small Molecule Inhibitors of Shiga Toxin; inhibition, % at 38.7 µM; 9.2% of 290,000 active; Vero cells, Shiga toxin protein synthesis inhibition reporter; AID 2315, 2010; in the data active = inhibition mostly above about 28%, no sharp cut-off; inactive = mostly below about 43%
CHX counter – Cycloheximide Counterscreen for Small Molecule Inhibitors of Shiga Toxin; cell reporter, cycloheximide protein synthesis inhibition counterscreen; max response, %; 12% of 300,000 active; in the data active = max response mostly above about 13%, no sharp cut-off; inactive = mostly below about 14%; also: read at 38.3 µM for the half of the compounds with a filed dose
LmPK inh – qHTS Assay for Inhibitors of Leishmania Mexicana Pyruvate Kinase (LmPK); Potency, µM (series often up to 57.5 µM), most hits filed as inhibitors; 0.37% of 290,000 active; Q27686; purified LmPK, Kinase-Glo ATP luminescence, 1 h
Target sequence (Q27686 whole entry, looked up): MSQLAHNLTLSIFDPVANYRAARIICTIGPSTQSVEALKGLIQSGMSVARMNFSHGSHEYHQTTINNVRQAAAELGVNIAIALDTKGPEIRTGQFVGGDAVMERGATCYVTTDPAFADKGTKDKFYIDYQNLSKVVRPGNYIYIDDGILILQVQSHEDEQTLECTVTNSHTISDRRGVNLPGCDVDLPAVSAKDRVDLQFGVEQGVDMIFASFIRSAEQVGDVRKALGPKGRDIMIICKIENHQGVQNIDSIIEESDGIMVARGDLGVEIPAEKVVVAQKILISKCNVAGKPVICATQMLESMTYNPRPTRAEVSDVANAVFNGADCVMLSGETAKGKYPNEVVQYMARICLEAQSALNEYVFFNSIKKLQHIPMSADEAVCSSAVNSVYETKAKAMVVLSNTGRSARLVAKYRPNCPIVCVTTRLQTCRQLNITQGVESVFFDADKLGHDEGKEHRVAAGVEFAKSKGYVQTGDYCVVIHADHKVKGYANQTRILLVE
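Purified LmPK (0.1 nM) converted ADP (0.1 mM) to ATP with PEP (0.5 mM) in imidazole buffer pH 7.2 with KCl and MgCl2, 1 h at room temperature. ATP was read by Kinase-Glo luminescence; data normalized to uninhibited and no-enzyme controls.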
Giardia FBPA inh-1 – qHTS Assay for Inhibitors of Fructose-1,6-bisphosphate Aldolase from Giardia Lamblia; A8B2U2; purified Giardia FBPA; Potency, µM (series often up to 59.6 µM), usual class: inhibitors; 0.71% of 290,000 active; AID 2451, 2010; also: nearly all actives have a fitted effect of over 55% in size
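Giardia FBPA (40 nM reagent) was preincubated 10 min at RT with compound (up to 57.5 uM final), then substrate plus GAPDH/TPI/NAD/arsenate coupling system with diaphorase/resazurin was added; resorufin fluorescence (525/598 nm) was read after 20 min.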
Sm TGR block – qHTS Assay for the Inhibitors of Schistosoma Mansoni Peroxiredoxins; Schistosoma mansoni thioredoxin glutathione reductase (TGR), Q962Y6; purified TGR, DTNB reduction, TNB absorbance 405 nm; Potency, µM (top dose mostly 114 µM), most hits filed as inhibitors; 3% of 360,000 active; also: nearly all actives have a fitted effect of over 60% in size
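Kinetic colorimetric format: TGR-catalysed, NADPH-driven DTNB reduction monitored via TNB absorbance. Enzyme dispensed at 20 nM; compound exposure 15 min at room temperature before reaction start.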
Giardia growth – qHTS Assay for Inhibitors of Fructose-1,6-bisphosphate Aldolase from Giardia Lamblia: Giardia lamblia growth inhibition | AID 2785, 2010 | 5% of 1,500 active | Potency, µM (titrated, usually from 57.5 µM), most hits filed as inhibitors | shares compounds with Giardia FBPA inh-1 | Giardia lamblia trophozoite growth inhibition;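 also: trophozoites exposed to compound for 48 h at 37 °C; nearly all actives have a fitted effect of over 70% in size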
Mammalian tox – qHTS Assay for Inhibitors of Fructose-1,6-bisphosphate Aldolase from Giardia Lamblia: Mammalian cellular toxicity | shares compounds with Giardia FBPA inh-1 | mammalian cell viability counter-screen, qHTS | Potency, µM (series often up to 57.5 µM), most hits filed as inhibitors | 4% of 1,500 active;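 also: Chinese hamster ovary cells used as mammalian cytotoxicity surrogate; viability measured as cellular ATP by luminescence; compound exposure lasted 48 h before reading; nearly all actives have a fitted effect of over 60% in size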
Giardia FBPA inh-2 – qHTS Assay for Inhibitors of Fructose-1,6-bisphosphate Aldolase from Giardia Lamblia: Primary screen confirmation | AID 2787, 2010 | 5% of 1,500 active | Potency, µM (series often up to 57.5 µM), most hits filed as inhibitors | purified Giardia aldolase enzyme activity, qHTS | shares compounds with Giardia FBPA inh-1; also: nearly all actives have a fitted effect of over 45% in size
Rabbit aldolase – qHTS Assay for Inhibitors of Fructose-1,6-bisphosphate Aldolase from Giardia Lamblia: Rabbit FBPA Selectivity; shares compounds with Giardia FBPA inh-1; AID 2794, 2010; Potency, µM (doses to about 57.5 µM), most hits filed as inhibitors; Rabbit muscle FBPA enzyme inhibition, selectivity counter-screen; 4% of 1,500 active; also: nearly all actives have a fitted effect of over 60% in size
GAPDH counter – qHTS Assay for Inhibitors of Fructose-1,6-bisphosphate Aldolase from Giardia Lamblia: Coupling assay counterscreen confirmation; GAPDH coupling enzyme counterscreen, biochemical, qHTS; AID 2795, 2010; Potency, µM (top dose mostly 57.5 µM), hits mostly inhibitors; shares compounds with Giardia FBPA inh-1; 6% of 1,500 active; also: nearly all actives have a fitted effect of over 55% in size
Numbers stand for hits; . = inactive; ? = inconclusive; / = not tested or not shown; [ ] = dose if it differs, or a comment. Unless noted, calls follow the shape of the dose curve; as a rule, active = well fitted curve in the direction sought with a large enough effect; inconclusive = small, poorly fitted or top-dose-only effect, or another doubt; inactive = no such curve, though single readings can be large; an effect the other way counts as inactive or inconclusive.

SMILES | TbPYK inhibitor | Shiga inhibitor | CHX counter | LmPK inh | Giardia FBPA inh-1 | Sm TGR block | Giardia growth | Mammalian tox | Giardia FBPA inh-2 | Rabbit aldolase | GAPDH counter
O=C(CN1CCCC1)Nc1c2c(nc3ccccc13)N(Cc1ccccc1)CC2 | . | . | . | . | ? | . | / | / | / | / | /
CCC(C)NC(=O)CCc1c(C)nc2cc(-c3ccc(OC)cc3OC)nn2c1C (stereo not drawn) | . | / | / | / | / | . | / | / | / | / | /
COc1ccc(/C=C(\C#N)c2nc(-c3cc(Cl)ccc3OC)cs2)cc1 | . | / | / | / | / | . | / | / | / | / | /
CCC1(Cc2ccc(N)cc2)CCC(=O)NC1=O (stereo not drawn) | . | / | / | / | / | / | / | / | / | / | /
C/C(=N/O)c1ccccn1 | . | . | . | . | 3.2µM | . | . | . | . | . | ?
O=C(O)c1ccc[nH]c1=S | . | . | . | . | 4.5µM | . | . | . | . | . | .
CCNc1nc(NCC)nc(NS(=O)(=O)c2ccc(N)cc2)n1 | . | . | . | . | . | . | / | / | / | / | /
Cc1nn2c(=S)[nH]nc2[nH]c1=O | ? | . | . | . | 11µM | . | .[10.4 µM] | . | . | . | .
C/C(=N\NC(N)=S)c1ccccc1 | . | . | . | . | 15.8µM | . | . | . | . | . | .
O=C(/C=C/c1ccccc1)N/C(=C/c1ccccc1)C(=O)Nc1cccc(C(=O)O)c1 | . | . | . | . | ? | . | / | / | / | / | /
O=C(/C=C/c1ccco1)Nc1nc(-c2ccccn2)cs1 | . | 53 | 49 | . | 18µM | 13µM | ? | ? | . | . | .
COc1ccc(-c2n[nH]c(=S)n2N)c(OC)c1 | . | . | . | . | 9.98µM | . | . | . | . | . | .
CCN(c1ccccc1)S(=O)(=O)c1ccc(OC)c(NC(=O)c2ccc(=O)[nH]c2)c1 | . | / | / | / | / | / | / | / | / | / | /
COc1cccc(CC(=O)NCc2ccc3c(c2)CCN3C(C)=O)c1 | . | / | / | / | / | . | / | / | / | / | /
Cc1ccc(NS(=O)(=O)c2cc(NC(=O)c3ccc4c(c3)NC(=O)CS4)ccc2C)c(C)c1 | ? | . | . | . | 16µM | / | . | . | . | . | .
COC(=O)CSC1=C(C#N)C(c2ccc(C)cc2)C2=C(CCCC2=O)N1 (stereo not drawn) | . | . | . | . | . | . | / | / | / | / | /
S=C(NCCc1ccccc1)Nc1cccc2cnccc12 | . | . | . | . | ? | . | / | / | / | / | /
O=C(CC(NCc1ccccn1)C(=O)O)Nc1ccccc1Cl (stereo not drawn) | . | . | . | . | 6.29µM | . | ? | . | . | . | .
CCN(CC)C(=O)CSc1nc2cc3c(cc2c(=O)n1Cc1ccc(C(=O)NCCc2ccc(OC)c(OC)c2)cc1)OCO3 | . | / | / | / | / | . | / | / | / | / | /
COc1ccc(CNC(=O)CS(=O)(=O)Cc2nc(-c3cccc(OC)c3)oc2C)cc1 | . | . | . | . | . | . | / | / | / | / | /

Compound activity from PubChem.
